# Reference: PubChem BioAssay (NCI)
# This is part of a sample that, as a whole, favours compounds with a hit. Of some 83,000 tested, about 20% had one in any assay.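 Each cell line was grown in a 96-well plate and treated with one concentration of compound for 48 hours. Values below 10 were considered active.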 Unmarked numbers belong to inactive results. Calls of active or inactive are those of the source.
# System: MDA-MB-468 breast
# Test: NCI-60 one-dose screen, 48 h (100 = growth as untreated, 0 = no growth, -100 = all killed)
# Conditions: 10 µM unless noted
row,Structure (SMILES),growth
1,C=C(C)[C@@H]1CC[C@]2(C)CC[C@]3(C)[C@H](CC[C@@H]4[C@@]5(C)CCCNC(C)(C)[C@@H]5CC[C@]43C)[C@@H]12,26.2%
2,COC(=O)C(=Cc1ccccc1[N+](=O)[O-])C(=O)OC,20.2%
3,O=C1NC(=O)C(=Cc2cn(Cc3ccccn3)c3ccccc23)C(=O)N1,-51.2% (active)
4,O=C(CCCN1C(=O)/C(=C/c2ccccc2F)SC1=S)N1CCOCC1,55.7%
5,O=C(Nc1ccc(-n2ccc3c(NC(=O)c4ccccc4)ncnc32)cc1)c1ccc(Cl)c(C(F)(F)F)c1,-5.36% (active)
6,O=C(NCCO)C(F)(F)F,116%
7,Cc1[nH]c(-c2ccc3cc[nH]c3c2)c2c1C(=O)CCCC2,15.8%
8,CCOC(=O)c1ccc2[nH]c(-c3ccccc3)cc(=O)c2c1,105%
9,O=C1C=CC(=O)N1c1ccccc1N1C(=O)C=CC1=O,104%
10,CC(C)(C)CC(C)(C)Nc1c(-c2c(O)c3ccccc3oc2=O)nc2c(Cl)cc(C(F)(F)F)cn12,92.2%
11,CCOc1ccc(C(C[N+](=O)[O-])Sc2ccccc2N)cc1 (centres undefined),-58.4% (active)
12,COc1cc(-c2nc3sccn3c2-c2ccnc(S(C)(=O)=O)n2)ccc1F,72.3%
13,COc1ccc(OC)c(Nc2nc(-c3c(C)nc4sccn34)cs2)c1,24.5%
14,CCc1ccc(NC(=O)N[C@@H](Cc2cccc(F)c2)C(=O)N[C@@H]2C(=O)N3CCC[C@H]3C(=O)N3CCCC[C@H]3C(=O)N[C@@H](CO)C(=O)N3C[C@H](C)C[C@H]3C(=O)O[C@H]2C)c(F)c1,-7.85% (active)
